Pf Dd2 growth: P. falciparum Dd2 growth inhibitors, primary screen, SYBR Green fluorescence, single dose replicates. AID 1159554, 2015. 72 h; stronger effect = lower value. 94,000 tested, 2.3% active. activity change, % at 10 µM; in the data active = activity change below about -80%; inconclusive = no clear call, values can overlap the other calls
C diff growth: C. difficile growth inhibitors, primary screen, HTS | 86,000 tested, 0.25% active | Clostridium difficile clinical isolate growth, OD600, 24 h; stronger effect = lower value | growth activity, negative = inhibition, % at 16 µg/mL (by protocol) | AID 1259249, 2017;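 active = mean growth activity at or below -80% and every replicate also at or below -80%; inconclusive = mean at or below -80% but some replicate above -80%; inactive = mean growth activity above -80%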;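 note: 0% = DMSO wells and -100% = levofloxacin 16 µg/mL wells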
Active calls of the source: *; ! = not active in a repeat. Most compounds without a hit are left out; they make up all but 2.3% or so of the library.

How did CCCNC(=O)Nc1ccc2c(c1)C(=O)N(C)[C@H]1CC[C@@H](CC(=O)OC)O[C@@H]1CO2 do in these assays?
Pf Dd2 growth: 1; C diff growth: 4

Results for CCNC(=O)C[C@H]1CC[C@H]2[C@@H](COc3ccc(NC(=O)NC(C)C)cc3C(=O)N2C)O1 ?
Pf Dd2 growth: 9

Results for COc1ccc2c3c(n(C)c2c1)[C@@H](CO)N(CC1CCOCC1)CC31CCN(C(=O)Nc2ccccc2)CC1 ?
Pf Dd2 growth: -83*; C diff growth: 2

How did C[C@@H]1CN([C@@H](C)CO)C(=O)Cc2cc(NC(=O)Nc3ccc(C(F)(F)F)cc3)ccc2O[C@@H]1CN(C)CC1CC1 do in these assays?
Pf Dd2 growth: -83*; C diff growth: 9

Results for O=C(C[C@@H]1C=C[C@@H](NC(=O)C2CCC2)[C@@H](CO)O1)NC1CCC1 ?
Pf Dd2 growth: -4; C diff growth: 1

What do the screens show for `O=C(C[C@H]1C=C[C@@H](NC(=O)Nc2cc(F)ccc2F)[C@@H](CO)O1)Nc1ccc(-c2ccccc2)cc1`?
Pf Dd2 growth: 35; C diff growth: -2

Results for C[C@@H]1CN([C@@H](C)CO)S(=O)(=O)c2ccc(-c3ccncc3)cc2O[C@H]1CN(C)Cc1ccc(Oc2ccccc2)cc1 ?
Pf Dd2 growth: -86*; C diff growth: 14

Results for CCCC#Cc1cnc2c(c1)C(=O)N([C@@H](C)CO)C[C@H](C)[C@H](CN(C)C(=O)Nc1cccc(F)c1)O2 ?
Pf Dd2 growth: -88*; C diff growth: 1

What do the screens show for `CC(=O)N1CC2(C1)[C@H](c1ccc(-c3ccccc3C)cc1)[C@@H](CO)N2C(=O)CC1CC1`?
Pf Dd2 growth: -24; C diff growth: -11

Results for COC(=O)C[C@@H]1C[C@@H]2c3cc(NC(=O)Nc4ccc(F)cc4)ccc3O[C@@H]2[C@@H](CO)O1 ?
Pf Dd2 growth: -21; C diff growth: 0

What do the screens show for `C[C@@H]1CCCCO[C@H](CN(C)Cc2ccc(C(F)(F)F)cc2)[C@H](C)CN([C@H](C)CO)C(=O)c2cc(NS(=O)(=O)c3cn(C)cn3)ccc2O1`?
Pf Dd2 growth: -44; C diff growth: -2

Results for COc1ccc2c3c([nH]c2c1)[C@H](CO)N(C(=O)Nc1cccc(F)c1)CC31CN(S(=O)(=O)c2cccc(C)c2)C1 ?
Pf Dd2 growth: -51; C diff growth: 0

Results for C[C@H](CO)N1C[C@H](C)[C@H](CN(C)S(=O)(=O)c2ccc(Cl)cc2)OCc2ccccc2-c2ccccc2C1=O ?
Pf Dd2 growth: -85*; C diff growth: 1

How did C[C@@H]1CCCCO[C@H](CN(C)Cc2ccc(Cl)c(Cl)c2)[C@@H](C)CN([C@@H](C)CO)C(=O)c2cc(NC(=O)Nc3ccc4c(c3)OCO4)ccc2O1 do in these assays?
Pf Dd2 growth: -91*; C diff growth: 10

What do the screens show for `C[C@@H]1CCCCO[C@H](CN(C)C(=O)Nc2cccc3ccccc23)[C@H](C)CN([C@@H](C)CO)C(=O)c2cc(NC(=O)Cc3ccccc3)ccc2O1`?
Pf Dd2 growth: -75; C diff growth: 17

Results for COc1ccccc1NC(=O)N(C)C[C@H]1Oc2ncc(C#CC(C)C)cc2C(=O)N([C@H](C)CO)C[C@H]1C ?
Pf Dd2 growth: -1; C diff growth: 1

How did C[C@H](CO)N1C[C@H](C)[C@H](CN(C)Cc2ccccc2)OCCCC[C@H](C)Oc2ccc(NC(=O)Nc3ccc(F)cc3)cc2C1=O do in these assays?
Pf Dd2 growth: 4; C diff growth: 17

Results for C[C@@H]1CN([C@@H](C)CO)S(=O)(=O)c2ccc(C#Cc3ccccc3)cc2O[C@H]1CN(C)C(=O)Cc1ccccn1 ?
Pf Dd2 growth: -84*; C diff growth: -19

How did C/C=C/c1ccc2c(c1)O[C@@H](CN(C)Cc1ccc(C(=O)O)cc1)[C@@H](C)CN([C@@H](C)CO)S2(=O)=O do in these assays?
Pf Dd2 growth: -10; C diff growth: 3

Results for COc1ccc(NC(=O)Nc2ccc3c(c2)C(=O)N([C@@H](C)CO)C[C@H](C)[C@@H](CN(C)S(=O)(=O)c2c(C)noc2C)OCCCC[C@H](C)O3)cc1 ?
Pf Dd2 growth: -83*; C diff growth: -5

Results for COc1ccccc1-c1ccc(C2[C@@H]3CN(Cc4cccc(F)c4)C[C@H]2N3)cc1 (some centres not stated) ?
Pf Dd2 growth: -36; C diff growth: -90*!

How did COc1ccc2c3c(n(C)c2c1)[C@H](CO)N(Cc1cccc(F)c1)CC31CCN(C(=O)Cc2ccccc2)CC1 do in these assays?
Pf Dd2 growth: -83*; C diff growth: 7

From PubChem
